From PubChem BioAssay (NCATS)
Records with an inconclusive call do not appear. A number with no mark means an inactive call. Active and inactive are the calls of the source. Calls follow the shape of the dose curve; as a rule, active = well fitted cell-killing curve with a large enough effect; inconclusive = small, poorly fitted or top-dose-only effect; inactive = flat fitted curve, though single readings scatter.

Experiment: Cell Viability - LYMP2-024 (AID 988); also: nearly all actives have a fitted effect of over 60% in size
Conditions: LYMP2-024 lymphoblastoid cell viability; series mostly up to 92.2 µM; activity change, negative = cytotoxicity: at the top concentration
Excerpt: NIH Chemical Genomics Center [NCGC]
NIH Molecular Libraries Screening Centers Network [MLSCN]
National Institutes of Environmental Health Sciences [NIEHS]
National Toxicology Program [NTP]
We have developed a 1536-well cell-based assay for quantitative high throughput screening (qHTS) against a number of cell lines to determine in vitro cytotoxicity of small molecules. This particular assay uses a human lymphoblastoid cell line (LYMP2-024) purchased from Coriell Institute for Medical Research.
NCGC Assay Protocol Summary:
The CellTiter-Glo luminescent cell viability assay (Promega) is a homogeneous method to measure the number of viable cells in culture. The end point readout of this assay is based on quantitation of intracellular ATP, an indicator of metabolic activity, using the luciferase reaction. Luciferase catalyzes the oxidation of beetle Luciferin to oxyluciferin and light in the presence of ATP. The luminescent signal is proportional to amount of ATP present.
Using the CellTiter-Glo luminescent cell viability assay, the amount of cellular ATP was measured in the lymphoblastoid cell line with complete culture medium following compound treatment for 24 hours. The assay was performed in opaque white Kalypsys 1536-well plates. In the screen, tetraoctylammonium bromide was used as positive control. Library compounds were measured for their ability to cause acute toxicity in the cell line, as reflected by a decrease in intracellular ATP levels, in a concentration-dependent manner. […] AC50 values were determined from concentration-response data modeled with the standard Hill equation.
qHTS protocol for CellTiter Glo lymphoblastoid cellular assay
[Step] [Parameter] [Value] [Description]
1. Reagent; 5 uL; 2500 lymphoblastoid cells/well
2. Time; 5 hr; 37 C incubation
4. Controls; 23 nL; Tetraoctylammonium bromide 6.4pM to 92 uM
5. Time; 24 hr; 37 C incubation
6. Reagent; 5 uL; CellTiter Glo reagent
7. Time; 30 min; Room Temperature
8. Detection; Luminescence; Viewlux plate reader
Keywords: cell viability, cytotoxicity, lymphoblastoid cell line, luminescence, NTPHTS, NTPHTS_NCGC, NIEHS, DSSTox, MLSMR, MLSCN, NIH Roadmap, qHTS, NCGC
Potency is read from the fitted curve at half-maximal effect.

SMILES | activity change, negative = cytotoxicity | Potency
COP(=S)(OC)SCn1nnc2ccccc2c1=O | 2.33% | –
ClCCOCCCl | -1.94% | –
CCBr | 3.81% | –
Nc1c(Cl)cc([N+](=O)[O-])cc1Cl | -13.1% | –
O=[N+]([O-])c1ccccc1O | -0.333% | –
Clc1ccc(Cl)c(Cl)c1 | -20.9% | –
Cc1cc(C)cc(OP(=O)(Oc2cc(C)cc(C)c2)Oc2cc(C)cc(C)c2)c1 | 4.71% | –
Cc1ccc([N+](=O)[O-])cc1 | -2.11% | –
ClCc1ccccn1 | -5.37% | –
CC(C)(Cl)[N+](=O)[O-] | -3.1% | –
CN(C)c1ccc(N(C)C)cc1 | – | 50.1 µM (active)
Cc1ccc(OP(=O)(Oc2ccc(C)cc2)Oc2ccc(C)cc2)cc1 | 6.3% | –
O=Cc1ccc2c(c1)OCO2 | 1.39% | –
Cc1ccc(N)cc1Cl | -4.12% | –
CCSC(=O)N1CCCCCC1 | -2.19% | –
COc1c(C(C)(C)C)cc([N+](=O)[O-])c(C)c1[N+](=O)[O-] | -4.6% | –
Nc1ccc(Cl)c(Cl)c1 | -10.2% | –
O=[N+]([O-])c1ccccc1CCl | -24.9% | –
O=[N+]([O-])c1cccc(O)c1 | -11.2% | –
Brc1ccc(Oc2ccc(Br)cc2Br)c(Br)c1 | 3.25% | –

SMILES | activity change, negative = cytotoxicity | Potency
ClC(Cl)C(Cl)Cl | 12.1% | –
Cc1cc(-c2ccc(N)c(C)c2)ccc1N | -8.98% | –
CC12CC1(C)C(=O)N(c1cc(Cl)cc(Cl)c1)C2=O (stereo not given) | -14.2% | –
O=C(O)CBr | -5.24% | –
C=CCBr | -9.93% | –
CN(C)C(=O)Nc1ccc(Cl)cc1 | -1.39% | –
Cc1ccc(N)cc1C | -11.8% | –
CCCCCC[N+](=O)[O-] | 8.68% | –
N#C/C=C/C#N | – | 31.6 µM (active)
Clc1ccc(C(Cl)(Cl)Cl)c(Cl)c1 | -5.03% | –
Nc1ccc([N+](=O)[O-])cc1[N+](=O)[O-] | -7.09% | –
[N-]=[N+]=[N-] | 6.43% | –
O=[N+]([O-])c1ccc(O)c([N+](=O)[O-])c1 | -11.9% | –
O=[N+]([O-])c1cccc2c([N+](=O)[O-])cccc12 | 9.16% | –
CCOS(C)(=O)=O | 0.61% | –
C=CCc1cc(OC)c2c(c1)OCO2 | -13.9% | –
CC(C)OS(C)(=O)=O | -5.69% | –
O=C(Cl)OCc1ccccc1 | -2.37% | –
CCN(CC)N=O | -3.63% | –
CN(C)c1ccc(N=Nc2ccccc2)cc1 | -23.3% | –
